From PubChem BioAssay
KB-3-1 tox: KB-3-1 parental cell cytotoxicity. AID 1347075. 400,000 tested, 1.4% active. Potency, µM (series often up to 46.1 µM), usual class: cytotoxic. KB-3-1 viability, CellTiter-Glo ATP luminescence, 72 h; further: nearly all actives have a fitted effect of over 60% in size
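Multi-concentration cytotoxicity screen in KB-3-1 cells grown in DMEM lacking phenol red with 10% FBS. After 72 h at 37 °C with compound, ATP-dependent luminescence was recorded.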
HT1080-NT tox: kills 2HG-producing HT-1080-NT fibrosarcoma cells | HT-1080-NT fibrosarcoma viability, CellTiter-Glo ATP luminescence, 48 h | 360,000 tested, 1.6% active | Potency, µM (titrated, usually from 46.1 µM), hits mostly cytotoxic;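 further: NT is the 2HG producing partner of a matched IDH1 knockdown line; nearly all actives have a fitted effect of over 55% in size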
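Viability of the 2HG-overproducing fibrosarcoma line after 48 hours of compound exposure at 37 degrees C was determined by luminescence with CellTiter-Glo, and concentration-effect curves were then fitted and categorized.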
TDP1 cell noCPT: qHTS for Inhibitors of human tyrosyl-DNA phosphodiesterase 1 (TDP1): qHTS in cells in absence of CPT; DT40 Tdp1-/- hTDP1 cells, no CPT, ATP luminescence, 48 h; Potency, µM (highest dose often 46.2 µM), actives largely listed as inhibitors; 420,000 tested, 15% active; AID 686978, 2013; further: nearly all actives have a fitted effect of over 55% in size
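Camptothecin absent (DMSO only). Human TDP1-complemented DT40 knockout cells, 400 cells/well, 37 °C for minimum 48 hr; ATP measured via CellTiter-Glo, 30 min dark incubation, luminescence.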
HT1080 IDH1KD tx: HT-1080 IDH1 knockdown cell toxicity (counter line); HT-1080 IDH1 knockdown viability, ATP luminescence, 48 h; Potency, µM (series often up to 46.1 µM), usual class: cytotoxic; 360,000 tested, 2% active; AID 686971
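HT-1080-IDH1KD cells (IDH1 knocked down), 750/well in RPMI with 5% FBS, treated with compound 48 h at 37 degrees C. Viability by CellTiter-Glo luminescence, normalised to DMSO and no-cell wells; concentration-response curves classed.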
KB-V1 MDR tox: KB-V1 MDR subline cytotoxicity. KB-V1 MDR cells viability, CellTiter-Glo, 72 h. 400,000 tested, 3.4% active. Potency, µM (doses to about 46.1 µM), actives largely listed as cytotoxic; further: nearly all actives have a fitted effect of over 60% in size
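Cytotoxicity via CellTiter-Glo luminescence after 72 h compound exposure at 37 degrees C. Cells: drug-selected KB-V1 line, DMEM phenol-red free plus 10% FBS. Compounds tested at multiple concentrations; normalized data fitted to concentration-effect curves.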
TDP1 cell CPT: DT40-hTDP1 cell growth loss with CPT | Potency, µM (top dose mostly 46.2 µM), hits mostly inhibitors | 420,000 tested, 12% active | chicken DT40 Tdp1-/-;hTDP1 cells + 20 nM CPT, ATP luminescence, 48 h | AID 686979; further: nearly all actives have a fitted effect of over 55% in size
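Chicken DT40 Tdp1-/- cells complemented with human TDP1, 400 cells/well, exposed to compounds plus 20 nM camptothecin for at least 48 h at 37 C; viability read as ATP content by CellTiter-Glo luminescence.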
Hits are given with their value; i = inactive; ? = inconclusive; nt = no result given; ! = repeats disagree; [ ] = dose if it differs, or a comment. Rows were chosen to be rich in hits. Some 19% of all compounds tested hit in one or more screens of this group. The call rests on the fitted dose curve; in most records, active means well fitted curve in the direction sought with a large enough effect; inconclusive means small, poorly fitted or top-dose-only effect, or another doubt; inactive means no such curve, though single readings can be large; an effect the other way counts as inactive or inconclusive.

SMILES | KB-3-1 tox | HT1080-NT tox | TDP1 cell noCPT | HT1080 IDH1KD tx | KB-V1 MDR tox | TDP1 cell CPT
CC(N)(COP(=O)(O)O)C(=O)O (centres undefined) | nt | nt | i | nt | nt | i
COc1ccc(Cl)cc1NC(=O)N1CCC2(CC1)Oc1ccccc1C(=O)N2Cc1ccc(F)cc1 | i | nt | ? | nt | i | ?
COc1ccc(C(C#N)=C2C=C(Cl)C(=NO)C=C2Cl)cc1 | ? | i | 2.6µM | i | i | 3.3µM
CC(C)(C)NC(=O)Cn1c(=O)c(=O)n(Cc2ccccc2)c2ccc(Cl)cc21 | i | i | i | i | 21µM | i
O=C(NCc1cccnc1)c1cc(C2CCCCN2S(=O)(=O)Cc2ccccc2)on1 (centres undefined) | i | i | i | i | ? | i
Cc1ccc(-n2cc(CN3CCCN(C=O)CC3)c(-c3ccc(F)cc3)n2)cc1 | i | i | ? | i | i | ?
Cn1c(=O)c2[nH]c(CNCc3ccccc3Cl)nc2n(C)c1=O | i | i | 3.3µM | i | i | 3.7µM
O=C1CC[C@@H](CN(Cc2cccnc2)C2CCN(c3ccc(NC(=O)c4cnccn4)cc3)CC2)N1 | nt | nt | i | nt | nt | i
Cc1ccc(CNC(=O)C2CCC(=O)N(CC3CCCCC3)C2)o1 (centres undefined) | nt | i | i | i | nt | i
CCCCc1c(O)c2ccccc2[nH]c1=O | i | i | i | i | i | i
CCCCn1c(N)c(N(CCC(C)C)C(=O)CCN2C(=O)C3CC=CCC3C2=O)c(=O)[nH]c1=O (centres undefined) | i | i | i | i | i | i
COc1ccc(C2CC(c3cccs3)=NN2C(=O)CCl)cc1OC (centres undefined) | ? | 4.6µM | 3.3µM | 7.3µM | ? | 2.6µM
O=C(CCS(=O)(=O)Cc1ccccc1F)N1CCc2ccccc2C1 | i | i | 16µM | i | i | 23µM
c1ccc2c(-c3nc4ccccc4[nH]3)cccc2c1 | 21µM | ? | 4.6µM | 18µM | 4.6µM | 9.2µM
COc1ccc(NC(=O)CSc2nnc(NC(=O)c3ccco3)s2)cc1OC | i | i | i | i | i | i
Cc1ccc(OCCC(=O)OCC(=O)Nc2ccc(C)c(S(=O)(=O)N3CCOCC3)c2)cc1 | i | i | i | i | i | i
O=C(COc1ccccc1-c1ccccc1)NCCN1C(=O)S/C(=C\c2cccnc2)C1=O | i | i | 16µM | i | ? | 16µM
Cc1[nH]c(=O)[nH]c(=O)c1Sc1ccccc1[N+](=O)[O-] | i | i | i | i | i | i
Nc1nnc(SCC(=O)NC2CCCCCC2)s1 | i | i | i | i | i | i
CCOc1ccccc1NC(=O)c1cc(=O)c2ccc(C)cc2o1 | i | nt | i | nt | i | i
Cc1cc(-c2ccc(C(C)C)c(S(=O)(=O)NCCN3CCC(C)CC3)c2)on1 | i | i | ? | i | i | ?
CCOC(=O)C1=C(N)n2c(s/c(=C\c3cccnc3)c2=O)=C(C(=O)OC)C1c1cccnc1 (centres undefined) | i | i | i | i | i | i
COc1cc(C2c3c(-c4c(C)cc(C)cc4O)n[nH]c3C(=O)N2CCCOC(C)C)cc(OC)c1OC (centres undefined) | i | nt | i | nt | i | ?
CN(C)C(=O)c1ccc(=O)n(Cc2ccc(Cl)cc2Cl)c1 | i | i | i | i | i | i
O=C(COc1ccc(-c2ccccc2)cc1)N/N=C/c1cccnc1 | i | i | ? | i | i | ?
SMILES | KB-3-1 tox | HT1080-NT tox | TDP1 cell noCPT | HT1080 IDH1KD tx | KB-V1 MDR tox | TDP1 cell CPT
O=C(COC(=O)c1c2c(nc3ccccc13)/C(=C\c1cccs1)CCC2)Nc1ccccc1 | 12µM | i | 9.2µM | i | 2.3µM | 21µM
COc1cc(-c2n[nH]c(=S)n2-c2ccccc2C(F)(F)F)cc(OC)c1OC | i | i | i | i | i | i
Cc1ccc(OCCC(=O)OCC(=O)NC(=O)NC2CCCC2)cc1 | i | i | ? | i | i | ?
COc1ccc(NC(=O)Nc2nnc([C@@H]3C[C@H](O)[C@@H](CO)O3)s2)cc1 | i | i | i | i | i | i
COc1cccc(CN2CCN(c3cccc(C(F)(F)F)c3)CC2)c1OC | i | i | ? | i | 20.6µM | ?
Cc1cc(C)nc(-n2nc(C)c3c2NC(=O)CC3c2cccc(O)c2)n1 (centres undefined) | i | nt | ? | nt | i | ?
COc1cc(NC(=O)c2cc(Cl)ccc2Cl)ccc1NC(=O)c1cc2ccccc2o1 | i | nt | 4.61µM | nt | i | 5.8µM
CCOC(=O)c1[nH]c(C)c(C(=O)c2ccc(C)cc2)c1C | i | 1.78µM | 2.06µM | 1.26µM | 1.46µM | 2.31µM
Cc1ccnc(NC(=O)c2cccc(OC(F)F)c2)n1 | i | i | i | i | i | i
CCN(CC)C(=O)[C@H]1C[C@H](CC(=O)NCCCOC)C(=O)N2CCc3c([nH]c4cc(-c5ccco5)ccc34)[C@]12C | i | i | 18µM | i | i | 15µM
CC(=O)c1c(N2CCOCC2)[nH]c(-c2ccccc2)nc1=S | i | i | ? | i | i | 16µM
Cc1cnc(C)c(-c2cccc3c2OC(CNC(=O)/C=C/c2ccncc2)C3)n1 (centres undefined) | nt | nt | ? | nt | nt | i[9.04 µM]
O=c1c2c3c(sc2nc2n1CCC2)CCCC3 | ? | i | i | i | i | i
Cc1nn(-c2ccc(C(=O)NCC(c3ccco3)N3CCCC3)cc2)c(C)c1Cl (centres undefined) | i | i | i | i | i | ?
COc1ccccc1C1CN(Cc2c(O)cccc2OC)Cc2ccccc2O1 (centres undefined) | nt | nt | i | nt | nt | i[9.04 µM]
CCN1/C(=C/c2cccc[n+]2C)Sc2ccc(OC)cc21 | ? | ? | 2.3µM | ? | i | 2.6µM
O=C(CN1C(=O)c2ccccc2Sc2ncccc21)Nc1cccc(C(F)(F)F)c1 | i | nt | ? | nt | i | 18µM
COc1ccccc1N1CCN(c2nc3ccc(C)cc3nc2-n2nc(C)cc2C)CC1 | i | nt | 21µM | nt | i | 23µM
O=C(CSc1nc(-c2ccco2)nc2cc(=O)[nH]n12)Nc1ccccc1F | i | nt | i | nt | i | i
Cc1ccccc1OCCc1c(C)[nH]c(=S)[nH]c1=O | 1.46µM | 2.31µM | 0.82µM | 2.06µM | 1.84µM | 1.46µM
COc1ccc(C(C)=O)cc1CSc1nc(NCc2ccccc2)c2ccccc2n1 | nt | nt | 23.1µM | nt | nt | ?
CN(Cc1ccccc1)C(=O)C(=O)c1ccccc1 | i | i | i | i | i | i
